# TRPV1 potentiator: enhances activation of the human vanilloid receptor TRPV1. Q8NER1. TRPV1-expressing cells, Fluo-8 calcium influx, capsaicin EC20 potentiation. potentiation, % at 8.33 µM. actives 0.02% (n = 320,000). AID 540277; in the data active means potentiation above about 80%; inconclusive means between about 30% and that limit; further: 0% is about no effect
#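 Cells expressing TRPV1 were dye-loaded with Fluo-8 and read kinetically: 10 s baseline, 3 min after compound (agonist portion), then 2 min after EC20 capsaicin (allosteric enhancer portion). Calcium-bound dye fluorescence at 480/520 nm.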
# TRPV1 ag: agonists of human vanilloid receptor 1 (TRPV1); actives 0.19% (n = 320,000); activation, % at 8.33 µM; Q8NER1; TRPV1-expressing cells, Fluo-8 calcium influx, agonist mode; in the data active means activation above about 80%; inconclusive means between about 30% and that limit; further: 0% is about no effect
#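 Fluo-8 calcium influx in TRPV1-expressing cells, kinetic read (ex 480/em 520 nm). Compound added and read 3 min for agonist activity, followed by capsaicin at EC20 final and 2 min further read for enhancement.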
# FUS yeast rescue: suppressors of FUS proteinopathy in yeast. actives 0.24% (n = 390,000). Potency, µM (top dose mostly 76.6 µM), hits mostly activators. S. cerevisiae FUS-expressing, growth rescue, OD600, 24 h;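 further: potency means the concentration at half of the fitted maximal effect; plate controls were DMSO vehicle for no effect and reference control for full effect; nearly all actives have a fitted effect of over 55% in size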
#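 Toxicity suppression screen in FUS-yeast. Cells induced with 2% galactose, starting OD 0.005, treated 24hr at 30C with compounds at multiple final concentrations; growth by OD600.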
# Giardia kill: kills Giardia lamblia; Giardia lamblia trophozoite viability; activity change, % at 7.66 µM, hits read low; actives 0.15% (n = 340,000); AID 540267; in the data active means activity change below about -80%; inconclusive means between about -30% and that limit;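 further: parasites exposed to compound for two days anaerobically before the ATP read; on the % scale 0 is the no-effect control and ±100 the full control effect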
#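 Anaerobic 48 hrs incubation at 37 deg C of 100 trophozoites/well with test compounds; ATPLite 1-Step luminescence, 15-30 min RT, reports cellular ATP as viability.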
# ELG1 DNA repair: inhibitors of ELG1-dependent DNA repair in HEK293T cells; HEK293T ELG1-luciferase reporter, luminescence, 16 h; DNA damage induced by 5-fluorouridine; Potency, µM (top dose mostly 46.1 µM), inactives show at the top dose activity change, negative = inhibition, hits mostly inhibitors; actives 2.3% (n = 330,000); AID 504467; further: potency means the concentration at half of the fitted maximal effect; on the % scale 0 is the no-effect control and ±100 the full control effect; nearly all actives have a fitted effect of over 55% in size
#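 Reporter activity after DNA damage by 5-fluorouridine is monitored. Compound-treated cells incubate 16 hr at 37 °C, then ONE-Glo is added for 30 min before luminescence reading.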
# ELG1 FLuc counter: luciferase inhibition in cell-free luciferin readout for ELG1 hits; shares compounds with ELG1 DNA repair; cell-free firefly luciferase luminescence counter-screen, ViewLux; Potency, µM (series often up to 46.1 µM), for inactives: at the highest dose activity change, negative = inhibition, hits mostly inhibitors; actives 3% (n = 350); further: potency means the concentration at half of the fitted maximal effect; on the % scale 0 is the no-effect control and ±100 the full control effect
# ELG1 Luc conf: inhibits ELG1-dependent DNA repair in HEK293T cells, confirmed. AID 624248. shares compounds with ELG1 DNA repair. actives 68% (n = 670). Potency, µM (top dose mostly 46.1 µM), for the others: at the highest dose activity change, negative = inhibition, hits mostly inhibitors. HEK293T ELG1-luciferase levels, luminescence; cells co-treated with 5-fluorouridine; further: potency means the concentration at half of the fitted maximal effect; on the % scale 0 is the no-effect control and ±100 the full control effect; nearly all actives have a fitted effect of over 55% in size
# ELG1-Luc MMS: MMS-stimulated human ELG1 repair inhibition, confirmed; Potency, µM (top dose mostly 46.1 µM), without a hit: top-dose activity change, negative = inhibition, most hits filed as inhibitors; HEK293T luciferase-tagged ELG1 level, MMS stimulated; shares compounds with ELG1 DNA repair; AID 624249; actives 53% (n = 670); further: potency means the concentration at half of the fitted maximal effect; on the % scale 0 is the no-effect control and ±100 the full control effect; nearly all actives have a fitted effect of over 60% in size
# ELG1 5-FU: confirmation of ELG1 repair inhibitors: viability with 5FU. shares compounds with ELG1 DNA repair. cell viability with 5-FU, ELG1-dependent repair. Potency, µM (titrated, usually from 46.1 µM), for inactives: at the top dose activity change, negative = viability loss, hits mostly cytotoxic. 670 tested, under 10 active. AID 624250;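 further: ELG1-luc HEK293T cells cotreated with 5-fluorouridine at 10 µM final; potency means the concentration at half of the fitted maximal effect; viability measured 16 h after compound addition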
# ELG1 MMS viab: confirmation of ELG1 repair inhibitors: viability with MMS; shares compounds with ELG1 DNA repair; actives 33% (n = 670); Cell viability with MMS, ELG1-dependent DNA repair; Potency, µM (doses to about 46.1 µM), for the others: top-dose activity change, negative = viability loss, actives largely listed as cytotoxic; AID 624251;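 further: ELG1-luc HEK293T cells co-treated with 10 µM MMS; potency means the concentration at half of the fitted maximal effect; viability read 16 h after compound addition; on the % scale 0 is the no-effect control and ±100 the full control effect; nearly all actives have a fitted effect of over 60% in size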
# Cell viab unstim: counter-screen for ELG1 repair inhibitors: unstimulated cell viability; shares compounds with ELG1 DNA repair; cell viability counter-screen, unstimulated, luminescence; Potency, µM (doses to about 45.9 µM), without a hit: at the top dose activity change, negative = loss of viability, actives largely listed as cytotoxic; actives 8% (n = 900); AID 624252;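 further: potency means the concentration at half of the fitted maximal effect; compound exposure lasted 16 hours before reading; on the % scale 0 is the no-effect control and ±100 the full control effect; nearly all actives have a fitted effect of over 55% in size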
# FLuc enzyme: firefly luciferase inhibition counter-screen; Potency, µM (top dose mostly 57.5 µM), for the others: at the highest dose activity, negative = inhibition, usual class: inhibitors; purified firefly luciferase, luminescence counter-screen; actives 10% (n = 350); AID 624253; shares compounds with ELG1 DNA repair; further: potency means the concentration at half of the fitted maximal effect; on the % scale 0 is the no-effect control and ±100 the full control effect
# Active calls of the source: *; i = inactive; ? = inconclusive; nt = not tested or not shown. Rows were chosen to be rich in hits. Some 2.3% of all compounds tested hit in one or more screens of this group. Unless noted, the call rests on the fitted dose curve; in most records, active means well fitted curve in the direction sought with a large enough effect; inconclusive means small, poorly fitted or top-dose-only effect, or another doubt; inactive means no such curve, though single readings can be large; an effect the other way counts as inactive or inconclusive.
SMILES,TRPV1 potentiator,TRPV1 ag,FUS yeast rescue,Giardia kill,ELG1 DNA repair,ELG1 Luc conf,ELG1-Luc MMS,ELG1 5-FU,ELG1 MMS viab,Cell viab unstim,others
Cc1cc(C)c(S(=O)(=O)Nc2ccc(-c3ccc(N4CCCCCC4)nn3)cc2)c(C)c1,nt,nt,i,nt,nt,nt,nt,nt,nt,nt,
O=C(C1=C[C@H](c2ccc3c(c2)OCO3)C[C@H](OCCCCO)O1)N1CCN(Cc2ccccc2)CC1,7,15,i,9,8%,-35%,?,-1%,?,-6%,ELG1 FLuc counter=-4%;FLuc enzyme=-6%
C[n+]1ccn(CC(=O)c2cccs2)c1,-8,-2,i,?,-2%,nt,nt,nt,nt,nt,
O=C(C1CCN(S(=O)(=O)Cc2ccccc2)CC1)N1CCN(c2cccc(Cl)c2)CC1,nt,nt,i,nt,nt,nt,nt,nt,nt,nt,
CC(=O)c1[nH]c(C)c(C(=O)NCc2ccc(Cl)cc2)c1C,nt,nt,i,nt,nt,nt,nt,nt,nt,nt,
COc1ccccc1NC(=O)N(Cc1ccco1)Cc1cc2cccc(C)c2[nH]c1=O,-5,17,?,-30,?,nt,nt,nt,nt,nt,
COc1ccc2c3n(nc2c1)CCN=C3c1ccc(Cl)cc1,?,-3,i,-20,?,nt,nt,nt,nt,nt,
CCOc1cc(S(=O)(=O)NCc2ccncc2)ccc1Cl,-10,3,i,-12,?,?,0.56µM*,-8%,0.71µM*,-4%,ELG1 FLuc counter=-1%;FLuc enzyme=0%
COc1ccc(OC)c(Nc2nc(NCc3ccco3)nc(N)c2[N+](=O)[O-])c1,29,13,i,18,?,0.63µM*,-8%,?,-8%,-11%,
COc1ccc(NC(=O)CN2CCN(C3c4ccccc4-c4ccccc43)CC2)c(OC)c1,-4,8,i,0,3.7µM*,4µM*,8.9µM*,?,?,-12%,
COc1ccc(OC)c(CN2CCN(CC(=O)Nc3ccccc3C(=O)NC3CC3)CC2)c1,1,4,nt,3,?,7.1µM*,?,?,?,?,
COC(=O)[C@@]12CCCCN1[C@H](c1ccc(-c3ccc(OC)cc3)c(OC)c1)[C@@H]1C(=O)N(C)C(=O)[C@@H]12,-14,4,i,-8,-10%,nt,nt,nt,nt,nt,
c1ccc(SCc2cn(C[C@H]3CC[C@@H]([C@@H]4CC[C@H](Cn5cc(CSc6ccccc6)nn5)O4)O3)nn2)cc1,18,2,i,4,2.1µM*,28µM*,28µM*,?,12%,-21%,

# Bioassay records deposited in PubChem by National Center for Advancing Translational Sciences (NCATS).
